Several values for one entry are separate records, joined by “and”; a condition that tells them apart may be missing. Equal entries are not always repeated. Records with an inconclusive call do not appear. A call without a number means that no potency is given here. The source holds several records for some structures; these can differ, active in one and inactive in another. Activity calls are given as the source filed them. Calls come from the whole dose curve; as a rule, active = well fitted inhibition curve with a large enough effect; inconclusive = small, poorly fitted or top-dose-only effect; inactive = no such curve, though single readings can be large or run the other way.

Data on 39 compounds can be found in PubChem BioAssay (NCATS).
Note: nearly all actives have a fitted effect of over 60% in size.

Chain of Cytochrome P450 2D6 (Homo sapiens) (P10635 whole entry, looked up): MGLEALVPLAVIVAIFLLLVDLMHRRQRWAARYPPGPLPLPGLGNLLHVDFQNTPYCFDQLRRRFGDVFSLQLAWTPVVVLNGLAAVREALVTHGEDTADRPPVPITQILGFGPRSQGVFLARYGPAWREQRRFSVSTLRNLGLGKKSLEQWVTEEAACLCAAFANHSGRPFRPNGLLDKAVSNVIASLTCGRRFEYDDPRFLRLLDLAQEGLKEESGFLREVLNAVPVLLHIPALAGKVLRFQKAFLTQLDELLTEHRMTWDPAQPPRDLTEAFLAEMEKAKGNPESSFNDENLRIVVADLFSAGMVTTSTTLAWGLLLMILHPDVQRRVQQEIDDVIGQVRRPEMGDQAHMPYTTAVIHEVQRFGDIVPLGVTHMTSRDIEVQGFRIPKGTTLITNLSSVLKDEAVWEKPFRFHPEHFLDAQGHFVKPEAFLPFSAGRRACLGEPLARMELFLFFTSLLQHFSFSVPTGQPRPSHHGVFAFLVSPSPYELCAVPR

One experiment addresses Cytochrome P450 2D6 (Homo sapiens) (UniProt P10635). The experiment is described as follows: qHTS Assay for Inhibitors and Substrates of Cytochrome P450 2D6 (AID 891).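 Note: luciferin methyl ether substrate demethylated by CYP2D6 with NADPH regeneration.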 The note with it: recombinant CYP2D6, luciferin-ME EGE luminescence; series mostly up to 11.4 µM. A digest of the protocol: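 Human CYP2D6 (5 nM) with 30 uM Luciferin-ME EGE (at Km) in 100 mM KPO4, compound preincubated 10 min, then NADPH regeneration system for 60 min at room temperature. Luciferin read by luminescence; normalized to 1.43 uM quinidine.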
(In general: Quantitative high-throughput screening tests each substance at several concentrations.)
For the compound `C=CCOC(=O)C(C(C)=O)C(NC(=O)OC)c1ccco1` (stereo not given), the Potency result is “inactive”.

Regarding `CC1CCC2C(=O)OC(CN=[N+]=[N-])CN2C1c1ccc(Br)cc1` (stereo not given), the Potency result is “inactive”.

As to `CCOC(=O)[C@]1(C(NC(=O)OC)c2ccccc2)CCCC1=O` (stereo not given in full), the Potency entry is “inactive”.

Regarding `COC(=O)C1=C(C)N(Cc2ccccc2)[C@]23O[C@](C(=O)OC)(C(=O)N2C1c1ccccc1)C1C(=O)N(c2ccccc2)C(=O)C13` (stereo not given in full), the Potency entry is “inactive”.

On to `C#CC(C)OC(=O)c1nnc2c3ccccc3n(COC)c2n1` (stereo not given), for which the Potency entry is “inactive”.

As for `C=C(C)C(O)/C=C/C=C/c1ccccc1` (stereo not given), the Potency entry is “inactive”.

On to `COC(=O)C1=C(C)N(Cc2ccccc2)C2=C3C(=O)N(C)C(=O)C3[C@@](O)(C(=O)OC)C(=O)N2C1c1ccccc1` (stereo not given in full), for which the Potency entry is “inactive”.

For the next experiment, the target named is Cytochrome P450 2C19 (Homo sapiens) (UniProt P33261). The experiment is described as follows: qHTS Assay for Inhibitors and Substrates of Cytochrome P450 2C19 (AID 899). Note: potency is the fitted concentration of half-maximal effect. The note with it: recombinant CYP2C19, luciferin-H EGE luminescence; series mostly up to 11.4 µM. Summed up: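 Reactions contain 5nM enzyme, 10uM Luciferin-H EGE (KM) and 50mM KPO4; compound preincubates 10 min at 37C, NADPH regeneration starts turnover for 60 min. Luminescence after detection reagent gives activity.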
Chain of Cytochrome P450 2C19 (Homo sapiens) (P33261 whole entry, looked up): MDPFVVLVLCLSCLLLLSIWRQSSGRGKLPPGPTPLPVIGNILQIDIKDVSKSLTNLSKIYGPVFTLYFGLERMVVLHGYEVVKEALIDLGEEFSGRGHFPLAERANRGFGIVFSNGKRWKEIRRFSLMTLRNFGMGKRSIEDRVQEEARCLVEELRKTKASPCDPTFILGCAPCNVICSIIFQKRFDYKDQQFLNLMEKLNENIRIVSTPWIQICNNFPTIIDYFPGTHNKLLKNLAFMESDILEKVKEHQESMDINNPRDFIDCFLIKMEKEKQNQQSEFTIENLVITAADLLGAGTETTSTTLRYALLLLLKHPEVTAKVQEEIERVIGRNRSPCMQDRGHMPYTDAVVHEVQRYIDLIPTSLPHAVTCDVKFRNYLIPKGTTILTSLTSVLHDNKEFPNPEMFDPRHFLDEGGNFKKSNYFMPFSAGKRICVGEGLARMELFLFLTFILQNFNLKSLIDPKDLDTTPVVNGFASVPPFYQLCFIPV
For `CC(C)=CCC/C(C)=C/C=C/C1=CC2(C)CC1(C)C(/C=C(\C)CCC=C(C)C)CC2=O` (stereo not given), the Potency result is “inactive”.

Take `CC12C=C(/C=C/c3ccccc3)C(C)(C1)C(c1ccccc1)CC2=O` (stereo not given): the Potency is 794 nM (active).

As for `COc1ccccc1/C=C/C1=CC2(C)CC1(C)C(c1ccccc1OC)CC2=O` (stereo not given), the Potency is 3160 nM (active).

For `COC(=O)C1=C(C)N(Cc2ccccc2)C2=C3C(=O)N(c4ccccc4)C(=O)C3[C@@](O)(C(=O)OC)C(=O)N2C1c1ccccc1` (stereo not given in full), the Potency result is “inactive”.

As for `COc1ccc(C#CC2C=CC(OC(C)=O)C(COC(C)=O)O2)cc1` (stereo not given), the Potency result is “inactive”.

Take `CC1Cc2c(-c3ccccc3)nc3c(c2CO1)CN(CCOc1ccccc1)CC3` (stereo not given): the Potency entry was “inactive”.

Take `CCCCCCC1=Cc2cc(OC)c(OC)cc2C(CC(=O)/C=C/OC)O1` (stereo not given): the Potency entry is “inactive”.

With `C=CCOCC/C=C1/c2ccccc2C(OC)C1C` (stereo not given), the Potency is 3980 nM (active).

Regarding `CCC(=O)CC(NC(=O)OC)c1ccccc1` (stereo not given), the Potency entry is “inactive”.

`COC(=O)C1=C(C)N(Cc2ccccc2)c2c(C(=O)OC)c(C(=O)OC)c(C(=O)OC)c(=O)n2C1c1ccccc1` (stereo not given): the Potency result was “inactive”.

As to `COC(=O)[C@@H]1CC[C@H](C)[C@@H](c2ccc(C)cc2)N1C(=O)c1ccc(/C=N\OC[C@@H](O)[C@H]2O[C@H]3OC(C)(C)O[C@H]3[C@@H]2O)cc1`, the Potency was 631 nM (active).

Consider `CCCCCCC1=Cc2cc(OC)c(OC)cc2C(C(C(C)=O)C(=O)OC)O1` (stereo not given), for which the Potency is 3160 nM (active).

For the compound `OCC1OC(C#Cc2ccccc2)C=CC1O` (stereo not given), the Potency result was “inactive and 631 nM (active)”.

For the compound `O=C(/C=N/O)NCCCCNC(=O)/C=N/O`, the Potency entry was “inactive”.

For the compound `C=CCOC(=O)C(C(=O)CC)C(NC(=O)OC)c1ccc(F)cc1` (stereo not given), the Potency entry was “inactive”.

Turning to `CC1CCC(C(=O)O)NC1c1cccc(N2CCOCC2)c1` (stereo not given), the Potency result was “inactive”.

On to `CC12C=C(/C=C/c3ccc(C(F)(F)F)cc3)C(C)(C1)C(c1ccc(C(F)(F)F)cc1)CC2=O` (stereo not given), for which the Potency entry is “inactive”.

For `C=C(C)C(O)/C=C/CCCCCCC` (stereo not given), the Potency entry was “inactive”.

With `C=CCOC(=O)C(C(C)=O)C(NC(=O)OC)c1ccc2ccccc2c1` (stereo not given), the Potency was 126 nM (active).

With `CCC(=O)CC(NC(=O)OC)c1ccc(F)cc1` (stereo not given), the Potency entry was “inactive”.

On to `COC1(C#CC2C=CC(OC(C)=O)C(COC(C)=O)O2)CCCCC1` (stereo not given), for which the Potency result was “inactive”.

Take `C=CCC1(C)OC=Cc2nc3cc(Cl)c(Cl)cc3nc21` (stereo not given): the Potency is 3980 nM (active).

Take `COc1ccc(O[C@H]2C=C[C@@H](c3ccccc3)O[C@H]2COC(=O)CC/C(C)=N/OCC[C@@H]2C=C[C@H](OC(C)=O)[C@H](COC(C)=O)O2)cc1`: the Potency is 398 nM (active).

Turning to `CCN1C(C)=C(C(=O)OC)C(c2ccccc2)N2C(=O)[C@](O)(C(=O)OC)C(c3ccccc3)C(C(C)=O)=C12` (stereo not given in full), the Potency entry is “inactive”.

Take `O=C1C=C[C@@H](O)[C@@H]2[C@H]3C(=O)N(c4ccc(F)cc4F)C(=O)[C@@H]3CC[C@@H]12`: the Potency result is “inactive”.

Turning to `CCCCc1nc2c(c3c1CC(C)OC3)CN(CCOc1ccccc1)CC2` (stereo not given), the Potency result was “inactive”.

Turning to `CC(=O)OCC1OC(C#Cc2ccccc2)C=CC1OC(C)=O` (stereo not given), the Potency result was “inactive”.

Consider `C=CCOC(=O)C(C(C)=O)C(NC(=O)OC)c1ccco1` (stereo not given), for which the Potency entry is “inactive”.

Turning to `CCOC(=O)[C@]1(C(NC(=O)OC)c2ccccc2)CCCC1=O` (stereo not given in full), the Potency was 1260 nM (active).

`CC1Cc2c(COc3ccccc3)nc3c(c2CO1)CN(CCOc1ccccc1)CC3` (stereo not given): the Potency result was “inactive”.

On to `CCC(=O)[C@]12O[C@@]3(C4C(=O)OCCC41)N(CC)C(C)=C(C(=O)OC)C(c1ccccc1)N3C2=O` (stereo not given in full), for which the Potency entry is “inactive”.

In the case of `COC(=O)C1=C(C)N(Cc2ccccc2)[C@]23O[C@](C(=O)OC)(C(=O)N2C1c1ccccc1)C1C(=O)N(c2ccccc2)C(=O)C13` (stereo not given in full), the Potency entry was “inactive”.

With `C#CC(C)OC(=O)c1nnc2c3ccccc3n(COC)c2n1` (stereo not given), the Potency result is “inactive”.

Take `CC(C)CN1CCc2nc(-c3ccccc3)c3c(c2C1)COC(C)C3` (stereo not given): the Potency entry was “inactive”.

Turning to `COC(=O)NC(c1ccco1)[C@]1(C(C)=O)CCCC1=O` (stereo not given in full), the Potency result is “inactive”.

As to `OCC1OC(c2ccc3c(c2)OCO3)C=CC1Oc1ccc(C2CCCC2)cc1` (stereo not given), the Potency result is “inactive”.

Take `C=C(C)C(O)/C=C/C=C/c1ccccc1` (stereo not given): the Potency result was “inactive”.

As to `COC(=O)C1=C(C)N(Cc2ccccc2)C2=C3C(=O)N(C)C(=O)C3[C@@](O)(C(=O)OC)C(=O)N2C1c1ccccc1` (stereo not given in full), the Potency result was “inactive”.
